Assay outcomes deposited in PubChem by several laboratories.
An excerpt weighted towards active compounds, which were near 4.2% of everything screened.
NALP1 inh – NALP1 inhibition. S. cerevisiae NALP1/ASC/caspase-1 growth, X-gal OD620, 72 h. inhibition, % at 10 µM. 280,000 tested, 0.61% active. AID 2071; in the data active means inhibition mostly above about 24%, no sharp cut-off; inactive means mostly below about 32%
NLRP3 yeast inh – NALP3 inhibition in yeast | inhibition, % at 10 µM | Yeast reconstituted NLRP3/ASC/caspase-1, beta-gal luminescence, 24 h | 330,000 tested, 0.39% active;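 active means inhibition of 50% or more; inactive means inhibition below 50%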
tim23-1 inh – inhibits growth of tim23-1 mutant yeast; 330,000 tested, 1.3% active; AID 463212; S. cerevisiae tim23-1 growth, BacTiter-Glo luminescence, 24 h; inhibition, % at 20 µM;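 active means growth inhibition of the mutant yeast at or above 50%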;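 further: temperature-sensitive mutant grown at 25 °C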
TIM10 inh – inhibits growth of TIM10 yeast strain | inhibition, % at 10 µM | AID 463195 | S. cerevisiae TIM10 strain growth, BacTiter-Glo luminescence, 24 h | 330,000 tested, 1.4% active;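 active means inhibition of 40% or more at the single tested concentration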;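 further: wild-type TIM10 isogenic control strain grown at permissive 25 °C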
tim10-1 inh – inhibits growth of tim10-1 mutant yeast | inhibition, % at 20 µM | 330,000 tested, 2.2% active | S. cerevisiae tim10-1 ts strain growth, BacTiter-Glo, 24 h | AID 463190;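 active means inhibition of at least 40%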;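 further: mutant grown at 25 °C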
V-ATPase pH – alters yeast V-ATPase proton transport; 350,000 tested, 0.37% active; response, % at 10 µM; AID 504577; S. cerevisiae, pHLuorin cytosolic pH fluorescence; in the data active means response mostly above about 7.3%, no sharp cut-off; inactive means mostly below about 5.4%; further: actives read high
tim10-1 conf – confirmation of tim10-1 mutant yeast growth inhibitors. inhibition, % at 20 µM. shares compounds with tim10-1 inh. S. cerevisiae tim10-1 ts strain growth, BacTiter-Glo, 24 h. 7,400 tested, 56% active;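 active means inhibition of yeast growth at or above a set limit in either of two repeat tests at 20 µM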;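 further: tim10-1 mutant grown at permissive 25 °C to find synthetic lethal compounds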
tim10 confirm – TIM10 yeast growth inhibition, confirmed; shares compounds with TIM10 inh; S. cerevisiae tim10 strain growth, BacTiter-Glo luminescence, 24 h; inhibition, % at 10 µM; 4,600 tested, 63% active; AID 463215;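 active means inhibition of yeast growth at or above a set limit in either of two replicates at 10 µM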; further: this counterscreen used the strain with wild-type TIM10
tim23-1 conf – tim23-1 yeast growth inhibition, confirmed; AID 463218; inhibition, % at 20 µM; S. cerevisiae tim23-1 growth, BacTiter-Glo luminescence, 24 h; shares compounds with tim23-1 inh; 4,400 tested, 83% active;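 active means inhibition above about 39% in either of two replicate wells at 20 µM, limit read from the data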;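 further: temperature-sensitive tim23-1 mutant grown at 25 °C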
Large screens that a line does not name were inactive (follow-up assays come after a bar, where shown).

Cc1ccc(C2CC(c3cccs3)=NN2C(=O)CSC2=NN3CCCC(=O)N=C3S2)cc1 (centres undefined)	tim23-1 inh 56.8, TIM10 inh 44.5, tim10-1 inh 50.5 | tim10-1 conf 43.8 | tim10 confirm 39.9 | tim23-1 conf 60.0
CCCCCCCCNC(=O)/C(C#N)=C/c1ccc2c(c1)OCCO2	none
CC1=C(C(=O)N2CCOCC2)CC(CC(=O)NCCN2CCOCC2)C(=O)N1Cc1ccc(C(C)(C)C)cc1 (centres undefined)	none (no result: NALP1 inh, NLRP3 yeast inh, tim23-1 inh, TIM10 inh, tim10-1 inh)
O=c1[nH]c2cc3c(cc2cc1C(c1nnnn1Cc1ccccc1)N1CCCCCC1)OCCO3 (centres undefined)	none
CC[C@]1(c2ccccc2C)ON(c2ccccc2C(F)(F)F)C1=O	none (no result: NALP1 inh)
CC(NC(=O)CNC(=O)C1CCCCC1)c1cccc(Cl)c1 (centres undefined)	none
COc1ccc(S(=O)(=O)Nc2nccs2)cc1OC	none
CCN(CC)c1ccc(/C=C/c2ccc3ccc(OC)cc3[n+]2CC)cc1	tim23-1 inh 68, tim10-1 inh 73 | tim10-1 conf 68 | tim23-1 conf 58
COc1ccccc1OCCN1CSC(=S)N(C)C1	NALP1 inh 108, tim23-1 inh 72, TIM10 inh 53, tim10-1 inh 42 | tim10-1 conf 31 | tim10 confirm inactive | tim23-1 conf 60
CC1CC2(CCCCC2)N2C(=O)C(=O)c3cccc1c32 (centres undefined)	tim23-1 inh 69, tim10-1 inh 42 | tim10-1 conf 52 | tim23-1 conf 79
CCOC(=O)Nc1sc(C)c(C)c1C(=O)OCC	none
CN1CCN(c2ccccc2NC(=O)c2ccc(-c3ccc(Br)cc3)o2)CC1	tim10-1 inh 56 | tim10-1 conf 46 | tim23-1 conf inactive
CCOC(=O)c1c(SCCN2CCCC2)n(-c2ccccc2)c(=S)n(-c2ccccc2)c1=O	none (no result: NALP1 inh, NLRP3 yeast inh, tim23-1 inh, TIM10 inh, tim10-1 inh)
CC(C)C(C(=O)Nc1ccccc1)N1C(=O)c2ccccc2C1=O (centres undefined)	none
CCn1c(=O)c2[nH]c(Cl)nc2n(CC)c1=O	none (no result: NALP1 inh, NLRP3 yeast inh, tim23-1 inh, TIM10 inh, tim10-1 inh)
Cc1ccc(S(=O)(=O)N/N=C2/CC(c3ccccc3)Oc3ccccc32)cc1 (centres undefined)	none
O=c1c([N+](=O)[O-])c(NCCN2CCCCCC2)c2ccccc2n1-c1ccccc1	none
COc1cc(/C=C/c2sc3ccccc3[n+]2CCCS(=O)(=O)[O-])ccc1O	tim23-1 inh 51.5, tim10-1 inh 45.2 | tim10-1 conf 43.9 | tim23-1 conf 50.0
COc1cc(C(=O)N/N=C/c2coc3ccc(Cl)cc3c2=O)ccc1O	tim23-1 inh 81, tim10-1 inh 52 | tim10-1 conf inactive | tim23-1 conf 49
Cc1ccccc1CC(=O)c1ccc(O)c(C)c1O	tim23-1 inh 61.3, tim10-1 inh 49.1 | tim10-1 conf 45.5 | tim23-1 conf 65.5
COc1cnc(-c2ccccn2)nc1Sc1cccc(Cl)c1	tim23-1 inh 63.1, tim10-1 inh 43.7 | tim10-1 conf inactive | tim23-1 conf 55.0
Clc1nc(NCc2cccnc2)nc(N2CCOCC2)n1	none
Fc1ccccc1OCCn1c(=S)[nH]c2ccccc21	none
CC(C)(C)c1ccc(C(=O)NCC(=O)NNC(=O)c2ccccc2O)cc1	none (no result: NALP1 inh)
C#Cc1cccc(NC(=O)c2ccc(Cl)cc2Cl)c1	tim23-1 inh 68.0, TIM10 inh 58.5, tim10-1 inh 53.5 | tim10-1 conf 42.5 | tim10 confirm 52.2 | tim23-1 conf 61.2
Oc1cccc(NC(=S)Nc2ccc(SC(F)F)cc2)c1	none
CCCN1C(=O)/C(=C/c2nc3ccccc3c(=O)[nH]2)c2ccccc21	tim23-1 inh 52.0, TIM10 inh 42.4, tim10-1 inh 50.7 | tim10-1 conf 35.7 | tim10 confirm inactive | tim23-1 conf 54.5
CCN1C(=O)/C(=C\c2nc3ccccc3c(=O)n2CC)c2ccccc21	tim23-1 inh 55.7, TIM10 inh 46.9, tim10-1 inh 55.5 | tim10-1 conf 44.2 | tim10 confirm 32.6 | tim23-1 conf 57.3
COc1ccc(CC(=O)NCc2nc(-c3ccccc3)no2)cc1	none
O=C(O)c1ccccc1NC(=O)c1cc2ccccc2oc1=O	none
Cc1ccc(C23CC4CC(CC(CC(=O)NC(C)(C)CO)(C4)C2)C3)cc1	none
CCN(CC)CCNc1c2c(c(C#N)c3nc4ccccc4n13)CCCC2	tim23-1 inh 57.3, TIM10 inh 59.8, tim10-1 inh 67.5 | tim10-1 conf 55.8 | tim10 confirm 53.4 | tim23-1 conf 67.3
N/C(=N\OC(=O)C1CCCCC1)c1ccc(Cl)cc1	tim23-1 inh 53.2, TIM10 inh 48.0, tim10-1 inh 62.7 | tim10-1 conf 52.6 | tim10 confirm 43.3 | tim23-1 conf 38.0
Oc1c(Br)cc(Br)cc1C=Nc1cccnc1	NALP1 inh 45.4, tim23-1 inh 79.4, TIM10 inh 67.0, tim10-1 inh 56.9 | tim10-1 conf 41.7 | tim10 confirm 48.0 | tim23-1 conf 89.8
N/C(=N\OC(=O)C1CCCCC1)c1ccc(Br)cc1	tim23-1 inh 68.0, TIM10 inh 44.7, tim10-1 inh 60.7 | tim10-1 conf 55.3 | tim10 confirm 66.0 | tim23-1 conf 75.3
Clc1ccc(N=c2ssnc2Cl)nc1	tim23-1 inh 62.1, TIM10 inh 85.2, tim10-1 inh 56.7 | tim10-1 conf 76.8 | tim10 confirm 47.5 | tim23-1 conf 89.9
Cc1[nH]nc2c1C(c1ccc(-c3ccccc3C#N)o1)C(C#N)=C(N)O2 (centres undefined)	tim23-1 inh 85.8, tim10-1 inh 55.5 | tim10-1 conf 54.8 | tim23-1 conf 68.2
CCC(C)(C)NC(=O)C(C(C)C)N(CC1CCCO1)C(=O)CNS(=O)(=O)c1ccc(F)cc1 (centres undefined)	none
NC(=S)N/N=C/c1coc2ccc(Cl)cc2c1=O	tim23-1 inh 82, tim10-1 inh 54 | tim10-1 conf inactive | tim23-1 conf 80
CCOC(=O)c1c(C)n(C)c2ccc(O)c(CN3CCN(C)CC3)c12	none
Cc1nc(SCC(=O)Nc2ccc(CN3CCCC3)cc2)c2c(C)c(C)sc2n1	tim23-1 inh 53, TIM10 inh 51, tim10-1 inh 51 (no result: NALP1 inh) | tim10-1 conf 62 | tim10 confirm 38 | tim23-1 conf 57
Cc1ccc(-c2cc(-c3ccc(C)cc3O)[nH]n2)cc1	none
Cc1cccc(CSc2cccc3cccnc23)c1	tim23-1 inh 51, tim10-1 inh 46 | tim10-1 conf 40 | tim23-1 conf 50
N/C(=N\OC(=O)COc1ccccc1Cl)c1ccc(Cl)cc1	tim23-1 inh 60.2, TIM10 inh 54.1, tim10-1 inh 69.5 | tim10-1 conf 49.0 | tim10 confirm 42.5 | tim23-1 conf 76.2
CC[n+]1c(/C=C2\C=C(C)CC(C)(C)C2)sc2ccccc21	tim23-1 inh 51, tim10-1 inh 45 | tim10-1 conf 39 | tim23-1 conf 55
